Several values for one entry are separate records, joined by “and”; a condition that tells them apart may be missing. Equal entries are not always repeated. ± gives the standard deviation of the averaged measurements. The full ranking holds about 1,700 compounds; the median of “fraction of GFP-LC3-positive cells (≥5 vesicles/cell)” is about 0.43, and the highest 2% start at about 0.81. The entries come from a sample that favours the highest values as a whole.
system: CbCln3 Δex7/8/Δex7/8 GFP-LC3 cerebellar neuronal cells; test: fraction of GFP-LC3-positive cells (≥5 vesicles/cell); higher = more autophagosome accumulation
Summary of the method: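 Values are the duplicate-averaged fraction of cells passing a GFP-LC3 vesicle cutoff, counted per cell in CellProfiler with out-of-focus images excluded. That cutoff is 5 or more vesicles. Wild-type or mutant CbCln3 cerebellar cells stably expressing GFP-LC3 (2 × 10^3/well, 384-well) were given ~50 nL compound in DMSO by pin transfer for 24 h at 33 °C, then fixed in 3.2% PFA and imaged at 10×, three fields per well.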

SMILES	fraction of GFP-LC3-positive cells
CN(C(=O)C(Cl)Cl)c1ccc(OC(=O)c2ccco2)cc1 [Diloxanide furoate]	0.372
Cl.c1ccc2c(c1)CCCC2C1=NCCN1 (stereo not drawn) [Tetrahydrozoline hydrochloride]	0.357
CC(C)C[C@H](NC(=O)[C@H]1CCCN1C(=O)OCc1ccccc1)C(=O)NCC(=O)NO	0.442
CN(C)CCCn1cc(C2=C(c3c[nH]c4ccccc34)C(=O)NC2=O)c2ccccc21	0.583 and 0.599
Cn1cc(C2=C(c3cn(CCCSC(=N)N)c4ccccc34)C(=O)NC2=O)c2ccccc21	0.854 ± 0.15
CN(C)CCC=C1c2ccccc2C=Cc2ccccc21.Cl [Cyclobenzaprine hydrochloride]	0.513
CC[C@]1(O)C[C@@H]2CN(CCc3c([nH]c4ccccc34)[C@@](C(=O)OC)(c3cc4c(cc3OC)N(C)[C@H]3[C@@](O)(C(=O)OC)[C@H](OC(C)=O)[C@]5(CC)C=CCN6CC[C@]43[C@@H]65)C2)C1.O=S(=O)(O)O [vinblastine]	0.848
CC/C=C\C/C=C\C/C=C\CCCCCCCCCCCC(=O)O	0.417
CC/C=C\C/C=C\C/C=C\CCCCCCCCCCCC(=O)O [Docosatrienoic acid (22:3 n-3)]	0.541
CC/C=C\C/C=C\C/C=C\CCCCCCCCCCCC(=O)O [Docosatrienoic acid (22:3 N-3)]	0.466
CC[N+](C)(C)c1cccc(O)c1.[Cl-] [Edrophonium chloride]	0.407
CC(C)NNC(=O)c1ccncc1.O=P(O)(O)O [Iproniazide phosphate]	0.489
CNCCCN1c2ccccc2CCc2ccccc21.Cl [Desipramine hydrochloride]	0.486
CN(C)CCOC(C)(c1ccccc1)c1ccccn1.O=C(O)CCC(=O)O (stereo not drawn) [Doxylamine succinate]	0.314
O=C(NCC1CCCCN1)c1cc(OCC(F)(F)F)ccc1OCC(F)(F)F (stereo not drawn)	0.524
c1ccc2[nH]c(-c3cscn3)nc2c1 [Tiabendazole]	0.326
CC[C@H]1[C@@H]2C=C[C@@H]3[C@H]4C/C=C\C(=O)NCCC[C@@H]5NC(=O)C(=C5O)C(=O)CC[C@@H]4C[C@@H]3[C@H]2C[C@H]1C [Ikarugamyin]	0.921
CCCCCCCC/C=C\CCCCCCCC(=O)NCCc1ccc(O)c(O)c1 [Oleoyl dopamine]	0.611
CCCCC/C=C\C=C\C(O)CCCCCCCC(=O)O (racemic)	0.29
CCOC(=O)[C@H](CCc1ccccc1)N[C@@H](C)C(=O)N1CCC[C@H]1C(=O)O.O=C(O)/C=C\C(=O)O [Enalapril maleate]	0.395
CCCCC[C@H](O)/C=C/C=C/C=C/[C@H](O)C/C=C\CCCC(=O)O [8(R),15(S)-DiHETE all trans]	0.298
CC[N+](CC)(CC)CCC(O)(c1ccccc1)C1CCCCC1.[Cl-] (stereo not drawn) [Tridihexethyl chloride]	0.44
CCCCCCCCCCCCCCCCOC[C@H](COP(=O)([O-])OCC[N+](C)(C)C)OC(=O)NC	0.4228 ± 0.0025
NC(=O)N/N=C/c1ccc([N+](=O)[O-])o1 [Nitrofural]	0.493

SMILES	fraction of GFP-LC3-positive cells
CCC1NC(=O)c2cc(S(N)(=O)=O)c(Cl)cc2N1 (stereo not drawn) [Quinethazone]	0.417
CN(C)CCCSC(=N)N.Cl.Cl [Dimaprit dihydrochloride]	0.45
Nc1nc(=O)[nH]cc1F [Flucytosine]	0.296
Cl.Clc1ccccc1CN1CCc2sccc2C1 [Ticlopidine hydrochloride]	0.403
CN[C@H]1CC[C@@H](c2ccc(Cl)c(Cl)c2)c2ccccc21 [Sertraline]	0.311
Oc1ccc(-c2nc(-c3ccc(F)cc3)c(-c3ccncc3)[nH]2)cc1	0.524 and 0.566
N=C(N)NCCC[C@H](NC(=O)[C@@H]1CCCN1C(=O)[C@H](N)Cc1ccccc1)C(=O)CCl	0.502
CC(=O)N[C@@H](CC(C)C)C(=O)N[C@@H](CC(C)C)C(=O)N[C@H](C=O)CCCNC(=N)N [Leupeptin]	0.392
CCCC[C@@H](C=O)NC(=O)[C@H](CC(C)C)NC(=O)[C@H](CC(C)C)NC(C)=O	0.93
CSCC[C@@H](C=O)NC(=O)[C@H](CC(C)C)NC(=O)[C@H](CC(C)C)NC(C)=O	0.448
CCOC(=O)/N=c1/c[n+](N2CCOCC2)[n-]o1 [Molsidomine]	0.473
CCC[C@@H]1C[C@@H](C(=O)N[C@@H]([C@H]2O[C@H](SC)[C@H](O)[C@@H](O)[C@@H]2O)[C@@H](C)O)N(C)C1.Cl [Lincomycin hydrochloride]	0.505
CS(=O)(=O)c1ccc([C@@H](O)[C@@H](CF)NC(=O)C(Cl)Cl)cc1 [Florfenicol]	0.355
CN(C)c1ccc(/C=C2\C(=O)Nc3ccccc32)cc1	0.441 and 0.394
COC(=O)Nc1nc2cc(C(=O)c3cccs3)ccc2[nH]1 [Nocodazole]	0.916
COC(=O)Nc1nc2cc(C(=O)c3cccs3)ccc2[nH]1 [nocodazole]	0.612
CC(C(=O)O)c1ccc(C(=O)c2cccs2)cc1 (stereo not drawn) [Suprofen]	0.46
CC(C(=O)O)c1cccc(C(=O)c2ccccc2)c1 (stereo not drawn) [Ketoprofen]	0.499
O=C(O)c1ccc2nc(-c3ccccc3)c(-c3ccccc3)nc2c1	0.507
COC(=O)Nc1nc2cc(C(=O)c3ccccc3)ccc2[nH]1 [Mebendazole]	0.9
Cc1cc(C2CCCCC2)n(O)c(=O)c1.NCCO [Ciclopirox ethanolamine]	0.809
Cc1cc(=O)n(-c2ccccc2)n1C [Antipyrine]	0.36
CC(C)COCC(CN(Cc1ccccc1)c1ccccc1)N1CCCC1 (stereo not drawn)	0.621
CCCCC[C@H](O)/C=C/C=C\C/C=C\C/C=C\CCCC(=O)O	0.405 ± 0.089
